For 36 compounds, compound max-min signal, glutamate response, % of max and glutamate slope, % of max results are on record in PubChem BioAssay AID1259245 (Vanderbilt High Throughput Screening Facility, 2017).

SMILES strings stand for the structures. The campaign covered roughly 40,000 compounds. About 1,400 (3.5%) were called active.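 The calls were made as follows: active = any of four per-well response measures lying three or more SD from its plate-wide compound average, in either direction; inactive = the rest, inconclusive results apart.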 The sample as a whole holds a higher share of actives than the screen did.

The target in the assay is Voltage-dependent calcium channel gamma-2 subunit (Mus musculus) + Glutamate receptor 2 (Rattus norvegicus) (UniProt O88602+P19491). Briefly: AMPAR-TARP gamma-2 complex positive or negative modulation – cell-based, membrane potential dye, primary screen (AID 1259245). The settings on record: HEK293 GluA2+stargazin, membrane potential dye (FDSS), glutamate EC50, at 30 µM, hits were called plate by plate, in both directions; compound max-min signal: compound-alone response (agonism); glutamate slope, % of max: measured here: glutamate response slope, % max.
Sequence of Voltage-dependent calcium channel gamma-2 subunit (Mus musculus) + Glutamate receptor 2 (Rattus norvegicus) (O88602 whole entry, looked up): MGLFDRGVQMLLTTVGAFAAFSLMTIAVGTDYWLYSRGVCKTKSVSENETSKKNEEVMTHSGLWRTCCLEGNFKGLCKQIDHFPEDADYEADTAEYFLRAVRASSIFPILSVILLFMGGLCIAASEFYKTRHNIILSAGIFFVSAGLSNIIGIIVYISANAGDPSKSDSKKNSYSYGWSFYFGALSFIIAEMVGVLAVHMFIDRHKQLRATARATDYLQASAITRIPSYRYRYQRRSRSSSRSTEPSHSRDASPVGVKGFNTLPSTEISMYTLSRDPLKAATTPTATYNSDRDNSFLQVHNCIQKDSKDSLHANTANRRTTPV
Sequence of Voltage-dependent calcium channel gamma-2 subunit (Mus musculus) + Glutamate receptor 2 (Rattus norvegicus) (P19491 whole entry, looked up): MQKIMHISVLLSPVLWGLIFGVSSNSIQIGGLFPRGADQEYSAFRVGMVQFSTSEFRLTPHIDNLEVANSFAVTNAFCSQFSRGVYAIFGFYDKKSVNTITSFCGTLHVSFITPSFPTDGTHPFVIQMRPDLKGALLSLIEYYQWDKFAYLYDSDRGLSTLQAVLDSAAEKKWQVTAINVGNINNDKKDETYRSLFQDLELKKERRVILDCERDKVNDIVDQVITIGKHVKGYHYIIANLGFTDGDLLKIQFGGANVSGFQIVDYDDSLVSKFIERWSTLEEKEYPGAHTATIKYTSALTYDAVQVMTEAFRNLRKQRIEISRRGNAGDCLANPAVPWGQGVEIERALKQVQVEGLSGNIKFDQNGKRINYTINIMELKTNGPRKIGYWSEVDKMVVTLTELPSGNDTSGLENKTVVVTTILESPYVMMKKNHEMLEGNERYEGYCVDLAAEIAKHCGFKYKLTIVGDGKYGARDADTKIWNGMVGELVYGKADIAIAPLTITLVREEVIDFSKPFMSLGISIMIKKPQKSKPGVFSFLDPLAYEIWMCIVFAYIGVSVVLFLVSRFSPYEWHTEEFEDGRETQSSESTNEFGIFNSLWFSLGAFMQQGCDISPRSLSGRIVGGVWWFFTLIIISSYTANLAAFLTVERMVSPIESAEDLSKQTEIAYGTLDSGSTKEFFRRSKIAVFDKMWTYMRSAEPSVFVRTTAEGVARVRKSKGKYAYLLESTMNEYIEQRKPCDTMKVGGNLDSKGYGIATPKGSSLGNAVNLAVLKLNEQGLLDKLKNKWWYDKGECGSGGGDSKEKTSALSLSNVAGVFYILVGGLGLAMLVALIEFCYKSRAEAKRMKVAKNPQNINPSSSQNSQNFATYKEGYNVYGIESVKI
As to `CCOc1ccccc1Nc1nnc(Cc2ccc(OC)cc2)c(=O)[nH]1`, the compound max-min signal turned out to be 0.0678; the glutamate response, % of max is 46% (inactive); the glutamate slope, % of max amounted to 67.9%.
`COc1ccc(-n2nnc3c(N4CCN(C(=O)C(C)Oc5ccccc5)CC4)ncnc32)cc1` (stereo not drawn): the compound max-min signal worked out at 0.0918; the glutamate response, % of max was 83.4% (active); the glutamate slope, % of max was found to be 124%.
For `Cc1ccc(NC(=O)CSC2=NC(C)(C)N=C2c2ccccc2)c(C)c1`, in that order: 0.112, 41.7% (inactive) and 61.7%.
Regarding `Cc1ccc(NC(=O)c2ccc(S(=O)(=O)N3CCCC3)cc2)c(C(=O)c2ccccc2)c1`, the compound max-min signal was determined as 0.117; the glutamate response, % of max was 44% (inactive); the glutamate slope, % of max turned out to be 65.3%.
With `Cn1cccc1C(O)CNC(=O)C1(c2ccccc2)CCOCC1` (stereo not drawn), the compound max-min signal stood at 0.0879; the glutamate response, % of max was 49.3% (inactive); the glutamate slope, % of max is 62.9%.
Turning to `Cc1cc(C)c(NC(=O)CN2CCN(c3nccn3-c3ccccc3F)CC2)c(C)c1`, the compound max-min signal was 0.0429; the glutamate response, % of max is 8.38% (inactive); the glutamate slope, % of max was found to be 22.6%.
The matching figures for `Cc1c(Cl)ccc2sc(N(Cc3ccccn3)C(=O)Cc3ccc(S(C)(=O)=O)cc3)nc12`: 0.0569, 22.1% (inactive) and 54.5%.
As to `COc1ccc(Cl)cc1NC(=O)NCC#CCN1CCc2ccccc2C1`, the compound max-min signal was determined as 0.108; the glutamate response, % of max is 30.6% (inactive); the glutamate slope, % of max came to 53.9%.
In the case of `COC(=O)N1CCC(CNC(=O)c2ccc(F)cc2)CC1`, the compound max-min signal came out at 0.0851; the glutamate response, % of max was 46.6% (inactive); the glutamate slope, % of max is 66.5%.
As for `CC(=O)N1CCN(c2ccnc3c2c(=O)n(CC(=O)NCC2CCCO2)c(=O)n3C)CC1` (stereo not drawn), the compound max-min signal stood at 0.0945; the glutamate response, % of max is 51% (inactive); the glutamate slope, % of max was 78.2%.
For `O=C(NCCCN1CCCC1=O)C(=O)Nc1c2c(nn1-c1cccc(Cl)c1)CSC2`, in that order: 0.0244, 21.6% (inactive) and 47%.
Consider `Cc1cccc(C(=O)Nc2cccc(N3CCCC3=O)c2)c1`, for which the compound max-min signal was found to be 0.114; the glutamate response, % of max was 45.7% (inactive); the glutamate slope, % of max was 67.6%.
Consider `CCCn1c(N2CCC(C(N)=O)CC2)nc2c1c(=O)n(C)c(=O)n2C`, for which the compound max-min signal worked out at 0.0828; the glutamate response, % of max is 24.8% (inactive); the glutamate slope, % of max worked out at 45.3%.
Turning to `CCCCN1CC(c2nc3ccccc3n2CCOc2ccc(C)cc2)CC1=O` (stereo not drawn), the compound max-min signal was found to be 0.135; the glutamate response, % of max is 45.7% (inactive); the glutamate slope, % of max was 78.7%.
Take `COc1ccc2c(=O)c(Oc3ccc(C(=O)N4CCN(c5ccccn5)CC4)cc3)c(C)oc2c1`: the compound max-min signal amounted to 0.0327; the glutamate response, % of max is 28.3% (active); the glutamate slope, % of max was 56.7%.
The matching figures for `COc1ccc(S(=O)(=O)Nc2ccc3c(c2)CCCN3S(C)(=O)=O)cc1C`: 0.0764, 41% (inactive) and 56.8%.
For `O=S(=O)(c1cccs1)N1CCC(c2ccsc2)CC1`, the compound max-min signal was 0.115; the glutamate response, % of max is 35.3% (inactive); the glutamate slope, % of max stood at 65.4%.
The matching figures for `Cc1cc(C(=O)Nc2nc(-c3cccs3)cs2)on1`: 0.0444, 13.4% (inactive) and 25.9%.
Regarding `CCn1nnc2c(N3CCN(CC(=O)Nc4c(C)cc(C)cc4C)CC3)ncnc21`, the compound max-min signal was 0.0423; the glutamate response, % of max was 21.5% (inactive); the glutamate slope, % of max was 39.9%.
Turning to `COCC(C)(O)CNC(=O)c1cc(C)oc1C` (stereo not drawn), the compound max-min signal is 0.0874; the glutamate response, % of max is 39.3% (inactive); the glutamate slope, % of max is 66.3%.
Regarding `CCOC(=O)c1ccc(-n2c(C)c(C)n3c4c(=O)n(CC)c(=O)n(C)c4nc23)cc1`, the compound max-min signal stood at 0.126; the glutamate response, % of max was 48.1% (inactive); the glutamate slope, % of max is 62.4%.
The matching figures for `CC(C)NC(=O)Nc1ccc(CN2CCN(C)CC2)cc1`: 0.107, 37% (inactive) and 57.1%.
As to `O=C(CCCn1nc(-c2ccc(Cl)cc2)ccc1=O)Nc1ccc(F)c(F)c1`, the compound max-min signal turned out to be 0.175; the glutamate response, % of max was 35.4% (inactive); the glutamate slope, % of max was 51.5%.
For the compound `COc1ccc(Cl)c2sc(N(CCCN3CCOCC3)C(=O)c3ccno3)nc12`, the compound max-min signal was found to be 0.17; the glutamate response, % of max is 19.9% (active); the glutamate slope, % of max was determined as 29.3%.
`Cc1cc(NC(=O)c2ccc3c(c2)OCO3)n(-c2nc3c(cnn3-c3cccc(Cl)c3)c(=O)[nH]2)n1`: the compound max-min signal came out at 0.15; the glutamate response, % of max was 27.3% (active); the glutamate slope, % of max came out at 36%.
The matching figures for `Cc1nc2ccccn2c1C(=O)Nc1ccc2c(c1)CC(=O)N2C`: 0.213, 46.6% (active) and 65.1%.
Turning to `CC(=O)c1ccc(C(=O)Nc2sc3c(c2-c2nc4ccccc4s2)CCN(C)C3)cc1`, the compound max-min signal worked out at 0.226; the glutamate response, % of max was 65.6% (active); the glutamate slope, % of max turned out to be 85%.
The matching figures for `O=c1oc2ccc(Cl)cc2cc1S(=O)(=O)c1ccccc1F`: 0.0854, 39.3% (inactive) and 60%.
On to `Cc1cc(Cl)cc2sc(N(CC3CCCO3)C(=O)CN(C)S(C)(=O)=O)nc12` (stereo not drawn), for which the compound max-min signal was 0.075; the glutamate response, % of max was 26.5% (inactive); the glutamate slope, % of max worked out at 51.3%.
For `COc1cc(C)c(C)cc1S(=O)(=O)NCC(O)c1ccc(C(F)(F)F)cc1` (stereo not drawn), the compound max-min signal was found to be 0.216; the glutamate response, % of max is 20.5% (active); the glutamate slope, % of max turned out to be 36%.
Take `O=C(CCc1ccccc1)NCCS(=O)(=O)N1CCN(Cc2ccccc2)CC1`: the compound max-min signal worked out at 0.0536; the glutamate response, % of max was 24.3% (inactive); the glutamate slope, % of max was determined as 47.7%.
Take `COc1ccc(SCC(=O)Nc2sc3c(c2C(N)=O)CCN(C(C)=O)C3)cc1`: the compound max-min signal was 0.106; the glutamate response, % of max is 34.1% (inactive); the glutamate slope, % of max stood at 58.5%.
For `COc1ccccc1NC(=O)c1csc(NS(=O)(=O)c2ccccc2)n1`, in that order: 0.0914, 30.6% (inactive) and 47.5%.
With `O=S(=O)(c1ccc(F)cc1F)N1CCN(c2ccc(-c3cccs3)nn2)CC1`, the compound max-min signal stood at 0.0403; the glutamate response, % of max is 12.3% (inactive); the glutamate slope, % of max came to 30.1%.
In the case of `O=C(Nc1ccc([N+](=O)[O-])cc1Br)c1ccncc1`, the compound max-min signal was 0.216; the glutamate response, % of max was 21.7% (active); the glutamate slope, % of max amounted to 38.8%.
On to `CCN1CC(c2nc3ccccc3n2Cc2ccccc2F)CC1=O` (stereo not drawn), for which the compound max-min signal is 0.0186; the glutamate response, % of max was 31.3% (inactive); the glutamate slope, % of max came out at 50%.
